From the supplement of paper PMC10849652
Targets with a hit are over-represented here; the source holds about 8,800 in all. About 0.5% of all pairs of compound and target were hits. Unmarked numbers belong to inactive results.

Columns and labels:
Experiment in all cases: log2 fold change, soluble protein after heating vs DMSO (PISA); higher = thermal stabilisation; K562 lysate, 10 uM; active = over 0.2 and 3.5 SD of the protein, either way, in both replicates (recomputed)
erlotinib = compound: C#Cc1cccc(Nc2ncnc3cc(OCCOC)c(OCCOC)cc23)c1 [erlotinib]
Procedure, shortened: (§1)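 K562 pellets were dounce-homogenised in PBS pH 7.4 containing 1 mM MgCl2, and the crude extract, at 1 mg/mL protein, was exposed to 10 μM compound for 30 min. Aliquots were heated for 3 min across 48°C-58°C, pooled, brought to 0.5% NP-40 at 4°C and spun at 21,000xg for 90 min, with the supernatant taken as soluble protein. TMTpro 16plex LC-MS/MS with equalised channel sums quantified that protein. Values are log-two fold changes in thermal stability relative to solvent controls, taken from duplicates.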

[1] = compound: C/C(=N\NC(=O)C1=CC(=CC=C1)S(=O)(=O)N2CCOCC2)/C3=C(C=CC(=C3)Cl)O
Procedure, shortened: as §1

[2] = compound: C1=CC(=CC=C1C2=NC3=C(N2)C=C(C=C3)C(=O)N)OC4=CC=C(C=C4)Cl
Procedure, shortened: as §1

[3] = compound: C1=CC2=C(C=CC(=C2)/C=C\3/C(=O)NC(=NCC4=CC=CS4)S3)N=C1
Procedure, shortened: as §1

[4] = compound: C1=CC2=NC=CN=C2C=C1/C=C/3\C(=O)NC(=O)S3
Procedure, shortened: as §1

[5] = compound: C1=CC=C(C=C1)C2=NC(=C(N2)C3=CC=NC=C3)C4=CC(=C(C=C4)Cl)O
Procedure, shortened: as §1

[6] = compound: C1=CC=C2C(=C1)C3=NNC4=CC=CC(=C43)C2=O
Procedure, shortened: as §1

[7] = compound: C1CCN(C1)C(=O)NC2=CC=CC(=C2)NC3=NC=C(C(=N3)NCCC4=CN=CN4)Br
Procedure, shortened: as §1

[8] = compound: C1CN(CCC1(CC2=CC=C(C=C2)Cl)N)C3=NC=NC4=C3C=CN4
Procedure, shortened: as §1

IRAK-1-4 Inhibitor I = compound: C1COCCN1CCN2C3=CC=CC=C3N=C2NC(=O)C4=CC(=CC=C4)[N+](=O)[O-] [IRAK-1-4 Inhibitor I]
Procedure, shortened: as §1

ibrutinib = compound: C=CC(=O)N1CCC[C@@H](n2nc(-c3ccc(Oc4ccccc4)cc3)c3c(N)ncnc32)C1 [ibrutinib]
Procedure, shortened: as §1

[9] = compound: CC(=O)c1cnc2ccc(-c3cc(Cl)c(O)c(Cl)c3)nc2c1N[C@H]1CC[C@H](CN(C)C)CC1
Procedure, shortened: as §1

ralimetinib = compound: CC(C)(C)Cn1c(N)nc2ccc(-c3[nH]c(C(C)(C)C)nc3-c3ccc(F)cc3)nc21 [ralimetinib]
Procedure, shortened: as §1

[10] = compound: CC(C)(O)CC(=O)NCCn1ccc2ncnc(Nc3ccc(Oc4cccc(C(F)(F)F)c4)c(Cl)c3)c21
Procedure, shortened: as §1

[11] = compound: CC(C)C1=C2N=C(C=C(N2N=C1)NCC3=CC=CC=C3)NCCCCCCN
Procedure, shortened: as §1

[12] = compound: CC1=C(C(CC(=O)N1)C2=CC=C(C=C2)C(F)(F)F)C(=O)NC3=C(C=C4C(=C3)C=NN4)F
Procedure, shortened: as §1

[13] = compound: CC1=C(C2=C(C=C1)C(=O)C3=CC=CC=C3N2CCCN)C
Procedure, shortened: as §1

[14] = compound: CC1=C(C=C(C=C1)NC(=O)C2=CC(=CC=C2)C(C)(C)C#N)NC3=CC4=C(C=C3)N=CN(C4=O)C
Procedure, shortened: as §1

[15] = compound: CC1=C(C=C(C=C1)NC(=O)C2=CC(=CC=C2)N(C)C)NC(=O)C3=CC=C(C=C3)O
Procedure, shortened: as §1

[16] = compound: CC1=CC=C(C=C1)SC2=C3C=C(SC3=CN=C2)C(=O)N
Procedure, shortened: as §1

Sequence of UniProt Q9BVS4 (Q9BVS4 whole entry, looked up): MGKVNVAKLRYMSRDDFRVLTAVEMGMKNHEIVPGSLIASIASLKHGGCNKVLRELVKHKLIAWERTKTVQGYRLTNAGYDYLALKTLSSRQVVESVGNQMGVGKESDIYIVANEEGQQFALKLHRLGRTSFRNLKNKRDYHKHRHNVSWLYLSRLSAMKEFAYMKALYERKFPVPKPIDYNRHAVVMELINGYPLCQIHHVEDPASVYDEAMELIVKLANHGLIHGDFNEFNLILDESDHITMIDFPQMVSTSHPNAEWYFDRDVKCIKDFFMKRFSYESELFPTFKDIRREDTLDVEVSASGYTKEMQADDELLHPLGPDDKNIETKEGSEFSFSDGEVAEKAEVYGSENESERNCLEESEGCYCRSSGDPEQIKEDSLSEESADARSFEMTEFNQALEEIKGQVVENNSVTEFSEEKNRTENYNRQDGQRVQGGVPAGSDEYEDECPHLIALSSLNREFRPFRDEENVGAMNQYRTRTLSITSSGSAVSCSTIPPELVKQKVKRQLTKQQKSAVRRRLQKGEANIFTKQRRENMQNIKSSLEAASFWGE
Sequence of UniProt Q5HYI8 (Q5HYI8 whole entry, looked up): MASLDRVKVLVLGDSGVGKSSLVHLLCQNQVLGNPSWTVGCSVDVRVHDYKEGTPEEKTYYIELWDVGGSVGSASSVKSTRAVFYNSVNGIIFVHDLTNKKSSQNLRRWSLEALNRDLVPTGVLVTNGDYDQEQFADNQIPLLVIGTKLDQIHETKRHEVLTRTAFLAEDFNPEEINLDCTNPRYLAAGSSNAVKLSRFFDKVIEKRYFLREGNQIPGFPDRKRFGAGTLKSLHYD
Sequence of UniProt Q9BWF3 (Q9BWF3 whole entry, looked up): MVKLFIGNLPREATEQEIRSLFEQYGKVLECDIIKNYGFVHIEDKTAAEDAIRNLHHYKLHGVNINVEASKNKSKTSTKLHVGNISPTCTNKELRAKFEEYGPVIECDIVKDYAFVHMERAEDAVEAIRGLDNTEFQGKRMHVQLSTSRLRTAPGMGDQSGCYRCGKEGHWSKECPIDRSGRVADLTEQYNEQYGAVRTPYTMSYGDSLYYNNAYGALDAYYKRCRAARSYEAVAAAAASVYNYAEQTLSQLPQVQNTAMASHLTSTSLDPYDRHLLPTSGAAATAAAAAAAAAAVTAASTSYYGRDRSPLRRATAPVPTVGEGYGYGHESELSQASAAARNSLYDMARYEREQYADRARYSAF
Sequence of UniProt P40938 (P40938 whole entry, looked up): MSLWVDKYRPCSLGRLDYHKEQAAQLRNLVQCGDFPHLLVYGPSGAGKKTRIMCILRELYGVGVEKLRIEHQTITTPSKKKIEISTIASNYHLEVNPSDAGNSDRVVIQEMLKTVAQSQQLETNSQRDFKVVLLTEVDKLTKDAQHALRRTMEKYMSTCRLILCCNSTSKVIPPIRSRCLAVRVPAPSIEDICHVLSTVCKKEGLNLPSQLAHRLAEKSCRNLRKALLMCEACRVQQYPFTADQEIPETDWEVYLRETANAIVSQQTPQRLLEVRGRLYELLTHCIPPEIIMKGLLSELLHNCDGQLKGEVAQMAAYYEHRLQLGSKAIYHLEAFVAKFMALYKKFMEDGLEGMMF
Sequence of UniProt Q00765 (Q00765 whole entry, looked up): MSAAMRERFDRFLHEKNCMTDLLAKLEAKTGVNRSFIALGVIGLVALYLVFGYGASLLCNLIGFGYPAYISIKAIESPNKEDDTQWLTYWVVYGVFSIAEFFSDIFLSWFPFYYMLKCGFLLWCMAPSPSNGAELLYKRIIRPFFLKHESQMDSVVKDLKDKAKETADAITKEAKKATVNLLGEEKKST
Sequence of UniProt O00767 (O00767 whole entry, looked up): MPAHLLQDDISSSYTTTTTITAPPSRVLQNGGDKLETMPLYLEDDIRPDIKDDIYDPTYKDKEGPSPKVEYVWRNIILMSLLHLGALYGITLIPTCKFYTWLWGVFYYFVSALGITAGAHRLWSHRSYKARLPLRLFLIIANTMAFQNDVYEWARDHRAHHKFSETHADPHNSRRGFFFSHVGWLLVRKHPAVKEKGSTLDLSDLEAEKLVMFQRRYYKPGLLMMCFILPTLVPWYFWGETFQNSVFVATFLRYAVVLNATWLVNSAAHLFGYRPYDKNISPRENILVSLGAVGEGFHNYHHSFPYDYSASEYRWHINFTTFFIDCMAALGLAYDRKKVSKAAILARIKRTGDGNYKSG
Sequence of UniProt P04844 (P04844 whole entry, looked up): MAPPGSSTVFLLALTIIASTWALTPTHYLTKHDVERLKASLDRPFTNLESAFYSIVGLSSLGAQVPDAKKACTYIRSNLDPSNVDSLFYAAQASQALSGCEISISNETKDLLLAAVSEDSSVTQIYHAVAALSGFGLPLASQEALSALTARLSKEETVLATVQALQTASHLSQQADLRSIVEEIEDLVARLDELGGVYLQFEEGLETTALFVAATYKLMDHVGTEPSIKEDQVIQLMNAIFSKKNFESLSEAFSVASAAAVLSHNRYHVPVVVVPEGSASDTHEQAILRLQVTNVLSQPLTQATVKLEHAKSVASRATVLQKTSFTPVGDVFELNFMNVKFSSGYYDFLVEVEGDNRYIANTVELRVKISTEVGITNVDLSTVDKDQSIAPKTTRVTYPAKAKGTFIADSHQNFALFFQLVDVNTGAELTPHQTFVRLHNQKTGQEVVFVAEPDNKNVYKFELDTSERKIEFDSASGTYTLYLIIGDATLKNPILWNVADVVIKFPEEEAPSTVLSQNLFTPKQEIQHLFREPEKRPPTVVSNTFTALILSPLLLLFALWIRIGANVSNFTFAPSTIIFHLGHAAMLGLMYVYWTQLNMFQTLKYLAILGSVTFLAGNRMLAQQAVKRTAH
Sequence of UniProt Q16576 (Q16576 whole entry, looked up): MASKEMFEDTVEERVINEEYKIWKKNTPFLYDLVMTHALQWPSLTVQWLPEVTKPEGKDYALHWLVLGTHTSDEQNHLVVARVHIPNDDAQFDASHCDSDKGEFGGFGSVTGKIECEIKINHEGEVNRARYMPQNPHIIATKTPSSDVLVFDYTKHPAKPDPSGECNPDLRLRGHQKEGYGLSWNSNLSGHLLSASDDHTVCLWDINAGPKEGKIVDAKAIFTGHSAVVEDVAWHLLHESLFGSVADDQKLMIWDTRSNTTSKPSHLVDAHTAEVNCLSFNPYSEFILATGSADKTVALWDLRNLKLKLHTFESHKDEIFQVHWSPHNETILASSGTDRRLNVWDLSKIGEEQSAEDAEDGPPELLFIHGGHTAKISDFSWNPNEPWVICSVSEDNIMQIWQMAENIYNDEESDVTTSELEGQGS
Sequence of UniProt P78406 (P78406 whole entry, looked up): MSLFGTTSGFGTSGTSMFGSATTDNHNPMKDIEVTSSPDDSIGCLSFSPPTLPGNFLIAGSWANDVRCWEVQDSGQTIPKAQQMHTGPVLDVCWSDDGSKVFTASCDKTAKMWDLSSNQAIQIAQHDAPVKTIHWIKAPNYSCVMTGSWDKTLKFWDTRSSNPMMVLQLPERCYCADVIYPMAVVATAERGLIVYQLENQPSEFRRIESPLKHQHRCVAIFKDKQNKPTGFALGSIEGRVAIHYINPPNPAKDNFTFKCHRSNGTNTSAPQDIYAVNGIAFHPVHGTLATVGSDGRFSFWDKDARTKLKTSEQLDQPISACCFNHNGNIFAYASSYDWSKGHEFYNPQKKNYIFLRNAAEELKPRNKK
Sequence of UniProt Q92930 (Q92930 whole entry, looked up): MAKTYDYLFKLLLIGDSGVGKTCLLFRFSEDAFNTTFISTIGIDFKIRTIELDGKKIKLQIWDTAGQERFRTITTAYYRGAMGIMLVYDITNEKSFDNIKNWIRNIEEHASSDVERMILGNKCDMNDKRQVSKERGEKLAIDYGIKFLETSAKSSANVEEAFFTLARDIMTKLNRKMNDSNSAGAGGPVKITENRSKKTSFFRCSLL
Sequence of UniProt P47736 (P47736 whole entry, looked up): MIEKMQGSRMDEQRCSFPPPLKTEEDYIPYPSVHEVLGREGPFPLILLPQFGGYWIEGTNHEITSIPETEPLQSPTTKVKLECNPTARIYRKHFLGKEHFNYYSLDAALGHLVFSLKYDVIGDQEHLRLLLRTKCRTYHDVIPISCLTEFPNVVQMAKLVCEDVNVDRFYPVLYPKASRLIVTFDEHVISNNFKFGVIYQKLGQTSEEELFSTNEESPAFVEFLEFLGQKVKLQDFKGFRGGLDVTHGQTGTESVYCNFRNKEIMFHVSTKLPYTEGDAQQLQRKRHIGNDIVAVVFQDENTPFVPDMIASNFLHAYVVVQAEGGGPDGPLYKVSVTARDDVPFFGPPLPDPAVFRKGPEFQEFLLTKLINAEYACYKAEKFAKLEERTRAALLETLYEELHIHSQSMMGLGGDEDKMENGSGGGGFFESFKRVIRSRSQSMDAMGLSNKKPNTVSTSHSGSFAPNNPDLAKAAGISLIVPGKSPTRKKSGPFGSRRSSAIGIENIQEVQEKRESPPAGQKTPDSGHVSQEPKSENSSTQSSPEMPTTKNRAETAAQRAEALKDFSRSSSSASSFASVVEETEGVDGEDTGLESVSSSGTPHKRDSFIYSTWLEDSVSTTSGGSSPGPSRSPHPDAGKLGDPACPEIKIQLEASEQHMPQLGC

| Target | log2 fold change (erlotinib) | log2 fold change [1] | log2 fold change [2] | log2 fold change [3] | log2 fold change [4] | log2 fold change [5] | log2 fold change [6] | log2 fold change [7] | log2 fold change [8] | log2 fold change (IRAK-1-4 Inhibitor I) | log2 fold change (ibrutinib) | log2 fold change [9] | log2 fold change (ralimetinib) | log2 fold change [10] | log2 fold change [11] | log2 fold change [12] | log2 fold change [13] | log2 fold change [14] | log2 fold change [15] | log2 fold change [16] |
| --- | --- | --- | --- | --- | --- | --- | --- | --- | --- | --- | --- | --- | --- | --- | --- | --- | --- | --- | --- | --- |
| RPN2 (UniProt P04844) | 0 | 0.014 | -0.055 | 0.022 | 0.021 | 0 | -0.049 | -0.007 | 0.006 | 0.007 | -0.008 | 0.014 | -0.004 | -0.035 | -0.021 | 0.008 | 0.021 | -0.011 | -0.015 | -0.017 |
| RPL37A (UniProt P61513) | -0.012 | -0.067 | -0.006 | -0.011 | -0.03 | 0.03 | 0.064 | 0.039 | -0.035 | -0.023 | -0.005 | 0.002 | -0.041 | 0.03 | -0.009 | -0.021 | -0.032 | 0.038 | 0.004 | 0.051 |
| RBBP7 isoform 2 (UniProt Q16576) | -0.036 | 0.046 | -0.036 | -0.03 | -0.013 | -0.002 | 0.055 | 0.041 | -0.026 | -0.006 | 0.016 | 0.043 | 0.062 | 0.042 | -0.028 | -0.029 | 0.011 | -0.002 | -0.001 | 0.034 |
| RPL36AL (UniProt Q969Q0) | -0.036 | -0.098 | -0.012 | 0.061 | -0.029 | 0.029 | 0.048 | 0.049 | -0.05 | -0.109 | -0.038 | 0.004 | -0.018 | 0.088 | -0.004 | -0.001 | 0.068 | -0.038 | 0.013 | 0.052 |
| RABL3 (UniProt Q5HYI8) | 0.706 (active) | -0.019 | -0.025 | 0.011 | 0.008 | 0.96 (active) | -0.041 | 0.015 | 0.017 | 0.48 | 0.017 | 0.014 | 0.153 | -0.05 | -0.047 | 0.021 | -0.043 | 0.003 | -0.141 | 0.014 |
| RFC3 (UniProt P40938) | 0.05 | 0.01 | -0.034 | 0.024 | 0.005 | 0.005 | -0.027 | -0.002 | 0.049 | 0.028 | 0.024 | 0.131 | 0.03 | -0.012 | -0.04 | 0.004 | -0.034 | 0.002 | 0.042 | -0.008 |
| RBM4 (UniProt Q9BWF3) | -0.031 | 0.059 | -0.008 | 0.009 | 0.008 | -0.065 | -0.008 | 0.001 | 0 | -0.003 | 0.006 | 0.021 | 0.008 | -0.014 | 0.023 | 0.028 | 0.005 | -0.154 | 0.025 | -0.004 |
| SEC16A isoform 5 (UniProt O15027) | 0.006 | -0.019 | 0.025 | -0.016 | -0.031 | -0.038 | -0.085 | -0.022 | 0.002 | -0.005 | 0.035 | -0.021 | -0.013 | 0.015 | 0.01 | 0.019 | 0.004 | -0.121 | 0.011 | -0.031 |
| RASA2 (UniProt Q15283) | 0.016 | -0.001 | -0.054 | -0.071 | -0.028 | 0.018 | -0.069 | -0.024 | 0.028 | -0.003 | 0.034 | -0.011 | 0.006 | -0.038 | 0.014 | 0.023 | 0.004 | 0.033 | 0.019 | -0.013 |
| RPL8 (UniProt P62917) | 0.001 | -0.307 | -0.024 | -0.025 | -0.026 | 0.007 | 0.109 | 0.019 | -0.085 | -0.005 | 0.031 | 0.007 | 0.01 | -0.002 | -0.008 | 0.012 | -0.045 | -0.076 | -0.013 | 0.011 |
| RAE1 (UniProt P78406) | 0.045 | -0.036 | 0.014 | 0.046 | 0.012 | -0.021 | -0.007 | -0.019 | 0.033 | -0.024 | -0.033 | -0.01 | 0.007 | 0.185 | -0.007 | -0.022 | 0.012 | -0.064 | 0.011 | 0.023 |
| RAB8B (UniProt Q92930) | 0.013 | -0.042 | 0.049 | 0.113 | 0.004 | 0.034 | 0.125 | 0 | -0.006 | 0.035 | -0.03 | -0.018 | -0.035 | -0.013 | -0.003 | 0.051 | -0.001 | 0.01 | 0.099 | -0.06 |
| REEP5 (UniProt Q00765) | 0.017 | -0.041 | 0.022 | 0.036 | 0.001 | -0.008 | -0.077 | -0.008 | 0.015 | 0.025 | 0.043 | 0.004 | -0.014 | -0.01 | -0.037 | 0.017 | -0.039 | 0.004 | -0.016 | -0.042 |
| RIOK2 (UniProt Q9BVS4) | -0.018 | -0.045 | -0.015 | 0.07 | 0.038 | 0.029 | 0.395 (active) | -0.01 | -0.019 | -0.005 | -0.012 | 0.512 (active) | 0.026 | -0.014 | -0.021 | -0.018 | -0.011 | -0.016 | 0.013 | 0.052 |
| SCD (UniProt O00767) | 0.075 | -0.093 | 0.027 | 0.056 | -0.012 | 0.009 | 0.011 | -0.24 | -0.021 | 0.07 | -0.06 | -0.053 | 0.059 | -0.009 | -0.052 | 0.032 | 0.047 | 0.02 | -0.085 | -0.128 |
| RAP1GAP isoform 4 (UniProt P47736) | 0.087 | -0.028 | -0.011 | -0.018 | -0.019 | -0.012 | -0.005 | 0.02 | 0.056 | 0.041 | -0.024 | 0.018 | 0.068 | -0.037 | 0.051 | 0.003 | -0.008 | 0.056 | -0.009 | -0.012 |
